# The full list was thinned out, with hits kept by preference.
# TbPYK inhibitor: blocks Trypanosoma brucei pyruvate kinase. 410,000 tested, 0.12% active. Q57TT1. AID 624173. Potency, µM (titrated, usually from 76.8 µM), without a hit: at the top dose activity, negative = inhibition, most hits filed as inhibitors. TbPYK enzyme, Kinase-Glo Plus ATP luminescence, 45 min; further: potency means the concentration at half of the fitted maximal effect; on the % scale 0 is the no-effect control and ±100 the full control effect; nearly all actives have a fitted effect of over 50% in size
#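 T. brucei PYK with substrate was exposed to pin-transferred compounds across a concentration series, then started with 130 uM ADP (final). After 45 min at room temperature, Kinase-Glo Plus luminescence was read, normalized and curve-fitted.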
# Sm TGR inh: inhibitors of Schistosoma mansoni thioredoxin glutathione reductase | Q962Y6 | purified TGR, DTNB reduction, TNB absorbance 405 nm | Potency, µM (highest dose often 114 µM), for the others: at the top dose activity change, negative = inhibition, hits mostly inhibitors | 360,000 tested, 3% active; further: potency means the concentration at half of the fitted maximal effect; on the % scale 0 is the no-effect control and ±100 the full control effect; nearly all actives have a fitted effect of over 60% in size
#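 First, TGR (20 nM dispensed) and NADPH were mixed with compound. Second, a 15 min room-temperature incubation followed. Third, further NADPH and then DTNB were added to start the reaction. Finally, TNB absorbance was monitored kinetically.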
# FBPA Giardia inh: blocks Giardia fructose-bisphosphate aldolase activity; A8B2U2; purified Giardia FBPA; Potency, µM (doses to about 59.6 µM), for the others: top-dose activity, negative = inhibition, most hits filed as inhibitors; 290,000 tested, 0.71% active; further: potency means the concentration at half of the fitted maximal effect; on the % scale 0 is the no-effect control and ±100 the full control effect; nearly all actives have a fitted effect of over 55% in size
# Target sequence (A8B2U2 whole entry, looked up): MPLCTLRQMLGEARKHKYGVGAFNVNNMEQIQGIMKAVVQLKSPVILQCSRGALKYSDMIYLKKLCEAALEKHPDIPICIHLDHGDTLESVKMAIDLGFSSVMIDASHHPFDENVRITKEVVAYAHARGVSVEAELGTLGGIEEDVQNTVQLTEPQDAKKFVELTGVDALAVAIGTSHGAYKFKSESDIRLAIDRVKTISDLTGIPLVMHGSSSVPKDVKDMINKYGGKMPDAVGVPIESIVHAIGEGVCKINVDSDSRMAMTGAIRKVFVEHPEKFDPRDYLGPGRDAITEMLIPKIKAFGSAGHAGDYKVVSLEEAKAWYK
#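 40 nM FBPA preincubated 10 min at RT with compound (up to 57.5 uM final), then substrate plus GAPDH/TPI/NAD/arsenate coupling and diaphorase/resazurin added. Fluorescence read after 20 min at RT, 525/598 nm.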
# Shiga toxin inh: Shiga toxin inhibition; 290,000 tested, 9.2% active; AID 2315; inhibition, % at 38.7 µM; Vero cells, Shiga toxin protein synthesis inhibition reporter; in the data active means inhibition mostly above about 28%, no sharp cut-off; inactive means mostly below about 43%; further: 0% is about no effect
# LmPK inh: inhibitors of Leishmania mexicana pyruvate kinase. Q27686. purified LmPK, Kinase-Glo ATP luminescence, 1 h. Potency, µM (titrated, usually from 57.5 µM), for inactives: top-dose activity change, negative = inhibition, hits mostly inhibitors. 290,000 tested, 0.37% active; further: potency means the concentration at half of the fitted maximal effect; on the % scale 0 is the no-effect control and ±100 the full control effect
#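 0.1 nM LmPK, 0.5 mM PEP, 0.1 mM ADP; 50 mM imidazole pH 7.2, 7 mM MgCl2, 50 mM KCl; 1 h RT. Kinase-Glo luminescence readout, normalized to no-enzyme (full inhibition) and uninhibited wells.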
# Cycloheximide cs: counter-screen for Shiga toxin inhibitors: cycloheximide protein synthesis inhibition; AID 2314; 300,000 tested, 12% active; cell reporter, cycloheximide protein synthesis inhibition counterscreen; max response, %; in the data active means max response mostly above about 13%, no sharp cut-off; inactive means mostly below about 14%; further: read at 38.3 µM for the half of the compounds with a filed dose; 0% is about no effect
# * marks the source's active call; other numbers are inactive results; ? = inconclusive; . = not tested or not shown; [ ] = another dose, or the depositor's remark. Unless noted, the call rests on the fitted dose curve; in most records, active means well fitted curve in the direction sought with a large enough effect; inconclusive means small, poorly fitted or top-dose-only effect, or another doubt; inactive means no such curve, though single readings can be large; an effect the other way counts as inactive or inconclusive.
SMILES,TbPYK inhibitor,Sm TGR inh,FBPA Giardia inh,Shiga toxin inh,LmPK inh,Cycloheximide cs
COc1cc(NC(=O)c2ccc(Cl)cc2)c(OC)cc1Cl,8%,-4%,-2%,-4,11%,-2
NNc1nc(-c2ccccc2)cs1,-8%,4%,?,93,-3%,34*
COc1cc(-c2nnc(-c3cc(OC)c(OC)c(OC)c3)o2)cc(OC)c1OC,-7%,5%,2%,21,-1%,-3
CC(=O)c1ccc(OCc2cc(C(=O)N(C)Cc3ncc(C)[nH]3)no2)cc1,-4%,-17%,.,-6,-6%,3
CC1(C)Oc2ccc(NC(=O)C3COc4ccccc4O3)cc2O1 (configuration not stated),?,7%,-9%,72,?,35*
CC1CCCC(C)N1C(=O)CSc1nnc(-c2cccs2)o1 (configuration not stated),-4%,-1%,6%,51*,-3%,35*
Cc1ccc(C(=O)/C=C/c2ccccc2)o1,-9%,2%,-6%,61,-20%,40*
CC1(c2nnc(Cc3ccccc3)o2)CC(c2cccc([N+](=O)[O-])c2)=NO1 (configuration not stated),3%,45µM*,.,.,.,.
NC1CCc2cc(O)c(O)cc2C1 (configuration not stated),?,45µM*,-20%,.,.,.
CCCCOc1cccc2c(=O)n(CC(=O)Nc3ccc4c(c3)OCCO4)ccc12,5%,.,.,.,.,.
Cc1ccc(-n2nc(C)c3c2OC(N)=C(C#N)C3c2ccco2)cc1 (configuration not stated),-22%,40µM*,-17%,75*,-1%,22*
Cc1ccn(CCC(=O)O)n1,4%,-5%,0%,-6,-2%,1
COC(=O)c1ccc(NC(=O)c2cccc(Cl)c2)o1,3%,0%,0%,58*,0%,24*
CC(=O)Oc1cccc(N2C(=O)C3C4C=CC(CC4)C3C2=O)c1 (configuration not stated),8%,45µM*,0%,-1,0%,-2
O=C(N/N=C/c1ccc(O)cc1)c1cccc(C(F)(F)F)c1,-13%,0%,3%,9,-5%,7
CCC(O)(CC)C(=O)N(Nc1ccc(C)cc1)c1ccc(C)cc1,2%,-3%,-7%,-8,6%,-2
COC(=O)c1ccccc1NC(=O)c1cc2nc(-c3ccc(OC)cc3)cc(C(F)(F)F)n2n1,-5%,1%,.,.,.,.
COCCNC(=O)C(c1cccs1)N(C(=O)Cn1nnc2ccccc21)c1ccccc1 (configuration not stated),1%,0%,0%,-19,-6%,-4
CCOC(=O)c1sc2ccccc2c1S(=O)(=O)NCc1ccccc1OC,-14%,-1%,.,.,.,.
CC(C)C[C@@H](CSc1ccccc1)N1CCN(CCc2ccccc2)CCC1=O,0%,?,0%,30*,-2%,18*
CCOc1ccc(CNC(=O)c2ccc(Sc3ccc(C)cc3)c(N)c2)cc1OC,4%,-1%,.,.,.,.
CCOC(=O)C1(Cc2cccc(OC)c2)CCCN(C(=O)CCc2cccnc2)C1 (configuration not stated),-4%,7%,2%,69*,0%,46*
CCOc1ccc(N2C(=O)/C(=C/c3ccc(C)o3)C(=O)NC2=S)cc1,?,1.4µM*,?,.,13%,6
Cc1cc(C)cc(NC(=O)Nc2ccc3ccccc3n2)c1,1%,11%,6%,10,-3%,-2
CCCc1c(C(=O)Nc2ccc(F)cc2F)cnn1-c1ccccc1,3%,10%,-6%,12,2%,17*
CCOc1ccc(NC(=O)CCS(=O)(=O)c2cc3c4c(c2)CCN4C(=O)CC3)cc1,-7%,-5%,.,.,.,.
CCN(CC)S(=O)(=O)c1ccc(Nc2nc3ccccc3n3nnnc23)cc1,-28%,3%,-2%,109*,-8%,32*
Cc1ccc(C(=O)c2c3ccc(C(F)(F)F)cc3[n+]([O-])n2CCCN)cc1,3%,-25%,.,.,.,.

# Screens (PubChem BioAssay)
